Assay results published in PubChem BioAssay (NCATS).
Results filed as inconclusive are left out. The source made the active and inactive calls. Calls come from the whole dose curve; as a rule, active = well fitted inhibition curve with a large enough effect; inconclusive = small, poorly fitted or top-dose-only effect; inactive = flat fitted curve, though single readings scatter.

How the values were obtained:
Experiment in all cases: qHTS profiling for inhibitors of Plasmodium falciparum proliferation (AID 504749); note: nearly all actives have a fitted effect of over 60% in size
Settings in all cases: P. falciparum in erythrocytes, SYBR Green DNA, 72 h; series mostly up to 12.8 µM
CP203 = tested on: CP203
Outline: (§1)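 SYBR Green fluorescence (ex 485 nm, em 535 nm) reports parasite DNA after 72 h compound exposure of infected red cells at 0.3% parasitemia, 2.5% hematocrit; signal normalized to 0.29 uM artemisinin and vehicle wells.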

CP262 = tested on: CP262
Outline: as §1

CP266 = tested on: CP266
Outline: as §1

CP269 = tested on: CP269
Outline: as §1

CP297 = tested on: CP297
Outline: as §1

CP305 = tested on: CP305
Outline: as §1

CP325 = tested on: CP325
Outline: as §1

CP329 = tested on: CP329
Outline: as §1

CP335 = tested on: CP335
Outline: as §1

DIV14 = tested on: DIV14
Outline: as §1

DIV30 = tested on: DIV30
Outline: as §1

AA1029 = tested on: AA1029
Outline: as §1

AS120 = tested on: AS120
Outline: as §1

CP185 = tested on: CP185
Outline: as §1

CP260 = tested on: CP260
Outline: as §1

CP265 = tested on: CP265
Outline: as §1

CP286 = tested on: CP286
Outline: as §1

HB3 = tested on: HB3
Outline: as §1

PAD = tested on: PAD
Outline: as §1

TAB113 = tested on: TAB113
Outline: as §1

Measured: Potency
Potency is the fitted concentration of half-maximal effect.

O=C1O[C@H](CN2CCOCC2)CN1/N=C\c1ccc([N+](=O)[O-])o1
inactive: CP203 | CP262 | CP266 | CP269 | CP297 | CP305 | CP325 | CP329 | CP335 | DIV14 | DIV30

CCOC(=O)[C@H](CCc1ccccc1)N[C@@H](C)C(=O)N1[C@H](C(=O)O)C[C@H]2CCC[C@@H]21
not listed: CP297 | CP329 | DIV30
inactive: all other assays above

CO[C@H]1[C@@H](OC(N)=O)[C@H](O)[C@@H](Oc2ccc3c(O)c(NC(=O)c4ccc(O)c(CC=C(C)C)c4)c(=O)oc3c2C)OC1(C)C
not listed: CP266 | CP297
inactive: all other assays above

C=CCN1C(=CCO)[C@H]2C[C@H]3[C@@H]1CC[C@@]31c3ccccc3N3C=C4[C@@H]5N(/C=C/2[C@H]31)c1ccccc1[C@]51CC[C@H]2[C@H]1C[C@@H]4/C(=C/CO)N2CC=C
not listed: CP335
inactive: all other assays above

CC[N+](CC)(CC)CC[C@](O)(c1ccccc1)C1CCCCC1
not listed: DIV14 | CP260 | CP286 | HB3
inactive: all other assays above

CC(C)(C)NC[C@H](O)COc1cccc2c1CCC(=O)N2
not listed: CP335
inactive: all other assays above

COc1cc(N)c(Cl)cc1C(=O)N[C@H]1CCN(CCCOc2ccc(F)cc2)C[C@H]1OC
inactive: CP203 | CP266 | CP297
active: CP260 3.16 µM | CP262 3.61 µM | CP265 3.98 µM | CP286 3.55 µM

Cc1cccc(C)c1NC(=O)[C@H](C)N
active: CP297 5.1 µM
inactive: AA1029 | AS120 | CP185 | CP260 | CP265 | CP286 | CP335 | HB3 | PAD | TAB113

CCC(=O)O[C@@H]1[C@H](C)O[C@H](O[C@H]2[C@@H](N(C)C)[C@H](O)[C@@H](O[C@@H]3[C@@H](CC=O)C[C@@H](C)[C@@H](O)/C=C\C=C/C[C@@H](C)OC(=O)C[C@@H](OC(=O)CC)[C@H]3OC)O[C@H]2C)C[C@]1(C)O
inactive: AS120 | DIV14 | DIV30 | HB3 | PAD | TAB113

CC(=O)OCC(=O)[C@@]1(O)CC[C@@H]2[C@H]3CCC4=CC(=O)C=C[C@]4(C)[C@]3(F)[C@@H](O)C[C@@]21C
inactive: all assays above

C[N+]12CCC(CC1)[C@@H](OC(=O)C(O)(c1ccccc1)c1ccccc1)C2
not listed: CP203 | CP305 | DIV14 | DIV30
inactive: all other assays above

O=C(NC[C@@H](O)CO)c1c(I)c(C(=O)NC[C@@H](O)CO)c(I)c(N(CCO)C(=O)CO)c1I
not listed: CP266
inactive: all other assays above

C[C@@]12CC[C@H]3[C@@H](CCC4=CC(=O)CC[C@]43C)[C@H]1CC[C@H]2C(=O)CO
not listed: CP203 | DIV14 | AS120 | PAD | TAB113
inactive: all other assays above

CC(=O)[C@@]1(O)CC[C@H]2[C@H]3C[C@@H](C)C4=CC(=O)C=C[C@]4(C)[C@@]3(F)[C@@H](O)C[C@]21C
not listed: CP266
inactive: all other assays above

CN1C(=O)C[C@H](c2ccccc2)C1=O
not listed: AS120 | CP185 | CP265 | TAB113
inactive: all other assays above

CC(=O)N(C[C@@H](C)C(=O)O)c1c(I)cc(I)c(N)c1I
inactive: AA1029 | AS120 | CP185 | CP260 | CP265 | CP286 | CP335 | HB3 | PAD | TAB113

O=C(Nc1ccccc1)OC[C@H](CN1CCCCC1)OC(=O)Nc1ccccc1
inactive: all assays above

COCC(=O)Nc1c(I)c(C(=O)NC[C@@H](O)CO)c(I)c(C(=O)N(C)C[C@@H](O)CO)c1I
inactive: all assays above

Cc1ccc(S(=O)(=O)NC(=O)NN2C[C@H]3CCC[C@@H]3C2)cc1
not listed: DIV30
inactive: all other assays above

C[C@@H](C(=O)O)c1ccc(C(=O)c2ccccc2)s1
not listed: CP266
inactive: all other assays above

CC[C@H](CO)NCCN[C@@H](CC)CO
inactive: all assays above

C[C@@H]1Cc2ccccc2N1NC(=O)c1ccc(Cl)c(S(N)=O)c1 (stereo not given in full)
not listed: CP325
inactive: all other assays above

NS(=O)(=O)c1cc2c(cc1C(F)(F)F)N[C@H](Cc1ccccc1)NS2(=O)=O
inactive: all assays above

NC(=O)c1ccc[n+]([C@@H]2O[C@H](COP(=O)([O-])OP(=O)(O)OC[C@H]3O[C@@H](n4cnc5c(N)ncnc54)[C@@H](O)[C@@H]3O)[C@@H](O)[C@@H]2O)c1
inactive: all assays above

CCC[C@@H]1O[C@@H]2C[C@@H]3[C@H]4CCC5=CC(=O)C=C[C@@]5(C)[C@H]4[C@H](O)C[C@@]3(C)[C@@]2(C(=O)CO)O1
active: AA1029 11.2 µM | AS120 11.2 µM | CP297 12 µM | CP335 10.7 µM | DIV14 9.53 µM
inactive: CP262 | CP305 | CP329

C[C@H](C(=O)O)c1cccc(Oc2ccccc2)c1
inactive: all assays above

CC(=O)C[C@H](c1ccc([N+](=O)[O-])cc1)c1c(O)c2ccccc2oc1=O
not listed: CP297
inactive: all other assays above

CN1CCN([C@@H](c2ccccc2)c2ccc(Cl)cc2)CC1
active: DIV14 2.28 µM
not listed: CP203 | CP335 | DIV30 | AA1029 | AS120 | CP265 | PAD | TAB113
inactive: all other assays above

NCc1ccccc1CC(=O)N[C@@H]1C(=O)N2C(C(=O)O)=C(CSc3nnnn3CC(=O)O)CS[C@@H]12
not listed: DIV30
inactive: all other assays above

NC(=O)N[C@H]1NC(=O)NC1=O
inactive: all assays above

CN(C/C=C\c1ccccc1)Cc1cccc2ccccc12
not listed: CP297 | CP286
inactive: all other assays above

CO[C@]1(NC(=O)C2SC(=C(C(N)=O)C(=O)O)S2)C(=O)N2C(C(=O)O)=C(CSc3nnnn3C)CS[C@H]21 (stereo not given in full)
not listed: CP335
inactive: all other assays above

CC[C@H](Cc1c(I)cc(I)c(N)c1I)C(=O)O
inactive: all assays above

C=CCOc1ccccc1OC[C@H](O)CNC(C)C
not listed: CP266 | CP297
inactive: all other assays above

CC(=O)OCC(=O)[C@@]1(O)[C@H](C)C[C@@H]2[C@H]3CCC4=CC(=O)C=C[C@]4(C)[C@]3(F)[C@@H](O)C[C@@]21C
inactive: all assays above

CC(C)NC[C@H]1CCc2cc(CO)c([N+](=O)[O-])cc2N1
not listed: CP262
inactive: all other assays above

OCCN1CCN(CCC=C2c3ccccc3Sc3ccc(Cl)cc32)CC1
active: CP286 3.55 µM
inactive: CP203 | CP266 | CP297 | CP305 | TAB113

CNC[C@H](O)c1ccc(OC(=O)C(C)(C)C)c(OC(=O)C(C)(C)C)c1
not listed: CP269
inactive: all other assays above

Clc1ccc(CC[C@H](Cn2ccnc2)Sc2c(Cl)cccc2Cl)cc1
active: AS120 2.24 µM | CP203 6.42 µM | CP297 5.1 µM | CP329 6.42 µM | DIV14 3.22 µM | DIV30 5.73 µM | HB3 3.55 µM | PAD 3.55 µM | TAB113 3.55 µM

COC(=O)C1=C(C)NC(C)=C(C(=O)OC(C)C)[C@H]1c1cccc2nonc12
inactive: CP185 | CP265 | CP266 | DIV30 | PAD

CC1(C)O[C@H]2C[C@@H]3[C@H]4CCC5=CC(=O)CC[C@@]5(C)[C@]4(F)[C@@H](O)C[C@@]3(C)[C@@]2(C(=O)CCl)O1
inactive: CP266 | CP329
active: AA1029 2.82 µM | AS120 3.98 µM | CP260 3.16 µM | CP265 3.98 µM | DIV14 5.1 µM | DIV30 5.73 µM

NC[C@@H]1O[C@H](O[C@H]2[C@H](O)[C@H](O[C@@H]3O[C@H](CO)[C@@H](O)[C@H](N)[C@@H]3O)[C@@H](N)C[C@H]2N)[C@@H](O)[C@H](O)[C@@H]1O
inactive: all assays above
